An excerpt weighted towards active compounds, which were near 7.9% of everything screened.
KB-V1 cytotox: KB-V1 MDR subline cytotoxicity; KB-V1 MDR cells viability, CellTiter-Glo, 72 h; Potency, µM (series often up to 46.1 µM), usual class: cytotoxic; 3.4% of 400,000 active; note: % is set by controls: 0 for no effect and ±100 for the full control effect; nearly all actives have a fitted effect of over 60% in size
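qHTS viability screen in drug-selected KB-V1 MDR cells: 72 h compound treatment at 37 degrees C, ATP luminescence end point.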
HT1080 IDH1KD tx: toxicity to HT-1080 IDH1 knockdown cells (counter line). HT-1080 IDH1 knockdown viability, ATP luminescence, 48 h. Potency, µM (top dose mostly 46.1 µM), for inactives: top-dose activity, negative = toxicity, hits mostly cytotoxic. 2% of 360,000 active;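 note: 0% = DMSO wells and -100% = cell-free medium wells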
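Luminescent ATP read-out (CellTiter-Glo, 10 min at room temperature) after 48 h compound exposure at 37 °C gave viability of IDH1-knockdown HT-1080 cells. Activity was normalised to DMSO and cell-free wells, then fitted as concentration-response curves.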
HT1080NT lethal: kills 2HG-producing HT-1080-NT fibrosarcoma cells. HT-1080-NT fibrosarcoma viability, CellTiter-Glo ATP luminescence, 48 h. Potency, µM (doses to about 46.1 µM), for the others: at the highest dose activity, negative = less viability, usual class: cytotoxic. 1.6% of 360,000 active;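 note: NT is the 2HG producing partner of a matched IDH1 knockdown line; 0% = DMSO-treated cells and -100% = media-only wells without cells; nearly all actives have a fitted effect of over 55% in size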
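Fibrosarcoma NT cells, 750 per well in 5% FBS RPMI, were exposed to compound for 48 hours. Viability: CellTiter-Glo luminescence.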
SW480 rereplic: DNA re-replication induction in SW480 cells. Potency, µM (series often up to 46.1 µM), for inactives: at the highest dose re-replication activation, hits mostly activators. SW480 DNA re-replication, Hoechst DNA content imaging, 48 h. AID 624297. 1.8% of 340,000 active; note: % of control where 0% means no effect; nearly all actives have a fitted effect of over 55% in size
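250 cells/well; 23 nL cpd via pin tool; 48 hr, 37 C, 5% CO2; Hoechst 40 min; imager read of total nuclear intensity, ex 405/em 500-530 nm.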
MCF10A rerep: inducers of DNA re-replication in MCF 10A breast cells | MCF 10A DNA re-replication, Hoechst nuclear intensity, 48 h | Potency, µM (highest dose often 46.1 µM), for the others: at the highest dose activity, positive = re-replication, hits mostly activators | 2.9% of 350,000 active | AID 624296; note: % of control where 0% means no effect; nearly all actives have a fitted effect of over 50% in size
KB-3-1 tox: kills parental KB-3-1 adenocarcinoma cells; 1.4% of 400,000 active; KB-3-1 viability, CellTiter-Glo ATP luminescence, 72 h; Potency, µM (doses to about 46.1 µM), usual class: cytotoxic; note: % is set by controls: 0 for no effect and ±100 for the full control effect; nearly all actives have a fitted effect of over 60% in size
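Cells are dispensed, compounds pinned in, plates held at 37 °C for 72 h, then CellTiter-Glo is added and luminescence read after 10 minutes. Cell line: parental KB-3-1 in phenol-red-free DMEM, 10% FBS.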
* hit, by the source's call; i = inactive; ? = inconclusive; . = no result shown; [ ] = dose if it differs, or a comment. Calls come from the whole dose curve; as a rule, active = well fitted curve in the direction sought with a large enough effect; inconclusive = small, poorly fitted or top-dose-only effect, or another doubt; inactive = no such curve, though single readings can be large; an effect the other way counts as inactive or inconclusive. Potency is the fitted concentration of half-maximal effect.

SMILES | KB-V1 cytotox | HT1080 IDH1KD tx | HT1080NT lethal | SW480 rereplic | MCF10A rerep | KB-3-1 tox
CCOCCCNC(=S)N1CCCN(c2nc3cc(C)ccc3cc2C#N)CC1 | i | 7.0% | ? | 4.6% | 0.5% | i
CC(=O)NC(c1cccc(F)c1)c1nc(-c2ccc3ccccc3c2)cs1 (stereo not given) | i | ? | -28.9% | . | . | i
CCn1c2ccccc2c2cc(/C=N/NC(=O)c3cccc(C)c3)ccc21 | 5.8µM* | ? | -3.6% | ? | 5.8µM* | ?
Cc1cc2c3c(c1)C(C)CC(C)(C)N3C(=O)C2=O (stereo not given) | i | -11.0% | -4.7% | 9.5% | 2.8% | i
CC1CCCCN1C(=O)C1CCN(S(=O)(=O)c2ccc(-n3cnnn3)cc2)CC1 (stereo not given) | i | -0.4% | -3.9% | -7.3% | -1.5% | i
O=C(Nc1cc(-c2cccc(Cl)c2)nn1-c1ccccc1)c1ccccc1F | i | . | . | . | . | i
COc1cccc(OC)c1C(=O)N[C@@H]1C(=O)N2[C@@H]1SC(C)(C)[C@@H]2C(=O)O | i | 10.5% | 17.0% | 0.7% | -4.0% | i
Cn1cnc([N+](=O)[O-])c1Oc1cccc2ccccc12 | ? | 20.6µM* | ? | ? | 20.6µM* | 20.6µM*
OC[C@@H]1CCCN1Cc1cn(-c2ccccc2)nc1-c1ccc2c(c1)OCO2 | ? | -4.4% | 0.4% | 0.6% | 1.1% | i
Cc1ccc(-n2cc3c(-c4cccc(Br)c4)nnc(C)c3n2)cc1 | 16.4µM* | -1.9% | 1.6% | -0.5% | 13.8% | ?
CCOC(=O)/C=C/C(=O)Nc1ccc(S(=O)(=O)Nc2c(C)cc(C)cc2C)cc1 | i | -24.6% | ? | ? | 16.4µM* | ?
COc1ccccc1-n1cc(-c2ccc(Br)cc2)[nH]c1=S | i | -28.5% | -0.9% | ? | 14.3% | i
COc1cc(Cl)c(C)cc1NCC(=O)Nc1cccc(S(=O)(=O)N2CCCC2)c1 | i | -10.9% | 1.9% | 13.7% | 11.6% | ?
CC(C)n1nnc(-c2ccc(OCc3ccccc3F)cc2)n1 | i | -5.4% | -7.7% | 14.6µM* | -2.5% | i
CCOC(=O)c1c(NC(=O)c2ccccc2N(C)S(=O)(=O)c2ccccc2)sc2c1CCCC2 | 5.8µM* | 9.2µM* | ? | 5.17µM* | ? | 2.91µM*
CC1CCN(S(=O)(=O)c2cc(C(=O)NCc3ccc(F)cc3)n(C)c2)CC1 | i | . | . | . | . | i
CC(=O)C1CCC2C3CC=C4CC(SC(=N)N)CCC4(C)C3CCC12C (stereo not given) | 23.1µM* | ? | ? | ? | ? | ?
CCCN1CC(=O)N2C(c3cccc(OC)c3OC)c3[nH]c4ccccc4c3C[C@H]2C1=O (stereo not given in full) | i | 0.7% | 2.6% | -15.1% | -15.9% | ?
O=C(NCc1ccco1)c1cc2nc(C3CC3)cc(C(F)(F)F)n2n1 | ? | -8.6% | -6.6% | -0.7% | 6.2% | i
COc1ccc(S(=O)(=O)NCC2CCCN(Cc3cccnc3)C2)cc1 (stereo not given) | i | 3.9% | 3.4% | -15.3% | 1.03µM* | i
Cc1oc(-c2ccc(Cl)cc2)cc1C(=O)N1CCC1(C)C(=O)O (stereo not given) | i | 0.3% | 6.6% | . | . | i
COc1ccc(NC(=O)CN(Cc2ccccc2)Cc2ccccc2)cc1S(N)(=O)=O | 20.6µM* | -1.6% | 1.5% | -100.3% | -5.2% | i
N#Cc1ccccc1NC(=O)COC(=O)/C=C/c1cn(-c2ccccc2)nc1-c1ccc(Cl)cc1 | i | 0.6% | -0.6% | 0.7% | -5.0% | 23.1µM*
COc1ccc([C@@]23Oc4cc(OC)cc(OC)c4[C@]2(O)[C@H](O)[C@H](C(=O)N(C)C)[C@H]3c2ccccc2)cc1 | ? | 0.164µM* | ? | ? | ? | ?
O=C(Cn1c(=O)n(Cc2ccco2)c(=O)c2ccc(C(=O)NC3CCCC3)cc21)Nc1ccc(F)cc1 | i | . | . | . | . | i
SMILES | KB-V1 cytotox | HT1080 IDH1KD tx | HT1080NT lethal | SW480 rereplic | MCF10A rerep | KB-3-1 tox
Nc1nc(SCC(=O)NCc2ccco2)[nH]c(=O)c1-c1ccccc1 | i | 14.3% | -3.0% | ? | 27.1% | i
Fc1ccc(-c2nc3ccc(Br)cn3c2Cc2ccccc2)cc1 | i | -4.4% | -1.3% | . | . | 20.6µM*
CC1(C)CC(=O)C(C=Nc2ccc3cn[nH]c3c2)=C(O)C1 | i | -23.1% | 4.0% | -13.7% | -1.1% | i
Cn1c2ccccc2c(=O)c2ccc(C#Cc3ccccn3)cc21 | i | 11.6% | -1.3% | 5.7% | ? | i
Cc1ccccc1C(=O)NC(=S)NCCN1CCOCC1 | i | 16.3% | 10.0% | -4.7% | -0.8% | i
C=C(C)c1cccc(C(C)(C)NC(=O)Nc2cc(C)ccn2)c1 | 16.4µM* | -13.2% | -5.4% | 18.1% | 6.7% | ?
COc1ccc2cc(CN(C(=O)Nc3ccccc3OC)C3CCCC3)c(=O)[nH]c2c1 | ? | ? | -15.6% | ? | ? | i
CCN(CC)c1cc(C)c2cc(NC(=O)c3cccc(F)c3)ccc2n1 | ? | . | . | . | . | i
O=C1OCCN1C(=O)[C@H]1[C@H](c2ccc(F)cc2)C(c2cccc(Cl)c2)=NN1c1ccc(Br)cc1 | i | ? | -12.0% | 1.3µM* | ? | ?
Nc1nc(Cl)cc(Sc2ccc3ccccc3c2)n1 | ? | 16.4µM* | ? | ? | ? | ?
N#Cc1c2n(c3c(=O)n(Cc4ccccc4Cl)cnc13)CCCC2 | i | 0.5% | 7.1% | -4.9% | ? | i
Cn1c(=O)c2c(nc(N3CCCCC3)n2C)n(C)c1=O | i | 1.0% | 0.8% | 2.7% | -8.5% | i
Cc1ccnc(N2CCC(C(=O)Nc3ccc4c(c3)CCC4)CC2)n1 | i | 12.5% | 13.6% | -0.4% | 0.8% | i
Cc1ccc2nc3c(cc(C(=O)NC4CCCC4)c(=N)n3C(C)C)c(=O)n2c1 | i | . | . | . | . | i
Cc1ccc(S(=O)(=O)c2nc(S(=O)(=O)c3ccccc3)sc2N2CCN(CCO)CC2)cc1 | ? | -8.2% | ? | -1.0% | 17.0% | 20.6µM*
c1ccc(CCNc2ncnc3ccccc23)cc1 | ? | 2.06µM* | ? | 9.1% | 6.6% | ?
CCOC(=O)c1[nH]c(C)c(C(=O)OCC(=O)NC(C)c2ccc(F)cc2)c1C (stereo not given) | i | 3.66µM* | 3.66µM* | 9.2µM* | ? | 1.84µM*
CCOc1ccc(S(=O)(=O)N2CCCC(C(=O)Nc3ccccc3)C2)cc1 (stereo not given) | 10.3µM* | 0.5% | 8.2% | -9.3% | 20.5% | i

Source: PubChem BioAssay
